Experimental data taken from PubChem BioAssay (NCI).
This is part of a sample that, as a whole, favours compounds with a hit. Of some 83,000 tested, about 20% had one in any assay.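 Cells were grown in 96-well plates and exposed to the test compound at a single concentration for 48 hours; results are reported as percent growth, with values below 10 considered active.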 A number with no mark means an inactive call. The source made the active and inactive calls.

These compounds were tested on HOP-92 NSCLC (assay: NCI-60 one-dose screen, 48 h (100 = growth as untreated, 0 = no growth, -100 = all killed)). Conditions: 10 µM unless noted.
Description: Growth inhibition of the HOP-92 human Non-Small Cell Lung tumor cell line is measured as a screen for anti-cancer activity. Cells are grown in 96 well plates and exposed to the test compound for 48 hours. Compounds are tested at a single concentration, which is 10^-5 M for most compounds. The reported endpoint is percent growth (GI% or GIPRCNT), where numbers from 0 - 100% represent growth inhibition, and numbers from -100% - 0 represent cell death. For example, a value of 40 represents 60% growth inhibition. A value of 0 means no net growth occurred over the course of the experiment. A value of -40 indicates 40% of cells at the beginning of the experiment died by the end of the experiment. A value of -100 means all cells are dead at the end of the experiment.
NCI-60 Human Tumor Cell Lines Screen was performed using the standard one-dose NCI protocol, which is described in more detail at https://dtp.cancer.gov/discovery_development/nci-60/default.htm.
Compounds with GIPRCNT values below 10 were considered active. Activity score was based on GIPRCNT using the following formula: […]
Score is 0 for GIPRCNT values of 100 or above, 50 for GIPRCNT values of 0, and 100 for GIPRCNT values of -100.
O=c1[nH]c(Nc2ccc(S(=O)(=O)O)cc2)nc2nc(Nc3ccc(NC(=S)Nc4ccccc4)cc3)nc(-c3ccc(O)cc3O)c12 gave a growth of 102%.
With O=C1Nc2ccc3c(c2/C1=C\c1cc2c(cc1Br)OCO2)OCO3 the growth was -5.47% (active).
With COc1cc(-c2nc(-c3nc4ccc(Cl)cc4[nH]3)cc3c2[nH]c2ccccc23)cc(OC)c1OC the growth was 51.8%.
Compound C=C(C)[C@@H]1C[C@@H]2Cc3cc(Cl)ccc3N1O2 has a growth of 25.2%.
With COc1ccc2c(c1)[nH]c(=O)c1c3cccc(F)c3cn21 the growth was 69.4%.
CC(C)(C)n1cc(-c2ccnc(NCCCNS(=O)(=O)c3ccc(F)cc3)c2)c(-c2cccc(O)c2)n1 showed a growth of 60.3%.
In the case of Cc1ccc2ccccc2c1C[n+]1ccccc1, the growth was 79.3%.
O=c1ccn(C2CC(O)C(O)C(CO)O2)c(=O)[nH]1 (stereo not given) showed a growth of 121%.
For N=C(N)c1ccc(-c2ccc(-c3cncc4ccccc34)s2)cc1F, the growth was -87.1% (active).
With O=C(NNC(=O)N1c2ccccc2C=Cc2ccccc21)c1ccccc1 the growth was 103%.
COc1ccc2[nH]c(C(=O)OCc3ccc4c(Cl)cc(Cl)c(O)c4n3)cc2c1 was tested, and the growth was -78.6% (active).
With Clc1cccc(-c2cc(-c3ccc4c(c3)OCCO4)[nH]n2)c1 the growth was 55.4% [25 µM].
With Cn1c(=O)cc(NC(=O)CN2CCN(c3cc4c(cc3F)c(=O)c(C(=O)O)cn4C3CC3)CC2)[nH]c1=O the growth was 99.8%.
Work on COc1ccc(-c2ccc(-c3ccc(C(=N)N)cn3)s2)cc1OC yielded a growth of 69.3%.
O=C(Nc1ccc(Cl)c(Cl)c1)NS(=O)(=O)c1cnccc1Oc1ccc(F)cc1 showed a growth of 52.7%.
In the case of N#Cc1c(-c2ccccc2)nc(SCC(=O)N2CCN(c3ccccc3)CC2)[nH]c1=O, the growth was 85%.
Compound COc1cc(-c2nn(-c3cccc(NC(=O)c4ccc(N5CCOCC5)c(C(F)(F)F)c4)c3)cc2-c2ccncc2)ccc1Cl has a growth of 11.5%.
In the case of CCOC(=O)NNC(=S)Nc1ccccc1, the growth was 93.5%.
O=C(/C=C\c1cccc([N+](=O)[O-])c1)/C=C/c1cccc([N+](=O)[O-])c1 showed a growth of 84.3%.
In the case of COc1ccc(/C=C2/C(=O)NC(SCC(=O)N3CCN(c4cc5c(cc4F)c(=O)c(C(=O)O)cn5C4CC4)CC3)=NC2N)cc1OC (stereo not given), the growth was 101%.
C=C1C(=O)O[C@H]2[C@H]1CC/C(Cn1cc(CNC(=O)c3cc4ccccc4[nH]3)nn1)=C\CC[C@@]1(C)O[C@@H]21 was tested, and the growth was 32.2%.
COc1cc(Cn2cc3c(c2)-c2oncc2CC3)cc(OC)c1OC showed a growth of 56.4%.
In the case of CCCCCCCCCCCCNC(=O)[C@H]1CSC(c2cc(Br)cs2)N1 (stereo not given in full), the growth was 61.7%.
c1ccc(-c2nnc(-c3ccccn3)s2)nc1 showed a growth of 89.7%.
COc1ccc(-c2nc(N3CCCC3=O)sc2Br)cc1OC gave a growth of 113%.
Work on N=C(N)c1ccc(-c2ccc(-c3ccc(-c4cccs4)s3)s2)cc1 yielded a growth of 54.6%.
Compound COc1ccc(/C(C#N)=C/c2cc(OC)c(OC)c(OC)c2)cc1 has a growth of 31.6%.
For O=c1[nH]c(-c2ccccc2)nc(CN2CCCCC2)c1O, the growth was 92.8%.
In the case of O=C(Nc1ccc(NCCN2CCOCC2)nc1)c1ccc([N+](=O)[O-])cc1, the growth was 103%.
Compound O=c1c2sc3ncccc3c2nnn1-c1ccccc1 has a growth of 97.5%.
With CC(C)(C)N1CCC1C(N)=O (stereo not given) the growth was 100%.
In the case of COc1cc(-c2nn(-c3cccc(NC(=O)c4cccc(C(F)(F)F)c4)c3)cc2-c2ccncc2)ccc1Cl, the growth was -5.59% (active).
Fc1ccc(-c2nc(-c3nc4ncccc4[nH]3)cc3c2[nH]c2ccccc23)cc1F showed a growth of 70.2%.
Compound COc1cccc(/C=C2\Oc3cc(OCCCN4CCCC4)ccc3C2=O)c1OC has a growth of 91.2%.
COc1cc(NCCCCCN)c2ncccc2c1 was tested, and the growth was 117%.
N[C@H]1CN(C(=O)c2cc3cc(Br)c(F)c(F)c3[nH]2)C[C@@H]1O gave a growth of 79.2%.
CCOC(=O)C1C(=O)C=C(c2ccc(OC)cc2)CC1c1sc(N(C)Cc2ccccc2)nc1Cl (stereo not given) showed a growth of 29.8%.
CCN1CCN(CC(=O)N2c3cccc4cccc(c34)N(C(=O)CN3CCN(CC)CC3)C2c2cn(-c3ccccc3)nc2-c2cccc([N+](=O)[O-])c2)CC1 gave a growth of 61.4%.
Compound C=C1CCC[C@]2(C)CCC[C@H](C)[C@@H](OC(C)=O)[C@@H]3OC(=O)C(=C)[C@@H]3C[C@H]1O2 has a growth of 24%.
O=S(=O)(CC(O)(c1ccccc1)c1ccccc1)CC(O)(c1ccccc1)c1ccccc1 gave a growth of 86.7%.
